Shown are actives, neighbours in structure and some others; about 4.8% of the full set was active somewhere.
ATXN2 expr inh = Primary qHTS for Inhibitors of ATXN expression; HEK-293 ATXN2-luciferase reporter, luminescence, 24 h; 360,000 tested, 0.72% active; AID 1745845, 2022; Potency, µM (doses to about 57 µM), most hits filed as inhibitors; further: nearly all actives have a fitted effect of over 55% in size
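qHTS (up to 57 uM final) was run with 24 h compound exposure of reporter cells at 37 °C. Each well was multiplexed: SteadyGlo luminescence measured ATXN2-luciferase expression after a fluorogenic Gly-Phe-AFC viability readout (25 uM final).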
USP2a inh = qHTS Assay for Inhibitors of Ubiquitin-specific Protease USP2a Using CHOP2 as the Reporter | Potency, µM (highest dose often 38.3 µM), actives largely listed as inhibitors | Ubiquitin carboxyl-terminal hydrolase 2 (Homo sapiens), O75604 | 330,000 tested, 0.01% active | USP2 core, Ub-CHOP2 coupled fluorogenic reporter, 485/531
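USP2 core (10nM final) preincubated 30min RT with compound in 20mM Tris-HCl pH 8.0, 2mM CaCl2, 2mM beta-mercaptoethanol, 0.05% CHAPS; 25nM Ub-CHOP2 plus 25nM reporter substrate added, fluorescence (Ex485/Em531) read after 60min.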
USP1-UAF1 inh = Inhibitors of USP1/UAF1: Primary Screen. recombinant USP1/UAF1, Ub-Rhodamine cleavage fluorescence. Potency, µM (titrated, usually from 57.1 µM), hits mostly inhibitors. AID 743255, 2014. 390,000 tested, 0.23% active; further: nearly all actives have a fitted effect of over 60% in size
Target sequence (O94782 whole entry, looked up): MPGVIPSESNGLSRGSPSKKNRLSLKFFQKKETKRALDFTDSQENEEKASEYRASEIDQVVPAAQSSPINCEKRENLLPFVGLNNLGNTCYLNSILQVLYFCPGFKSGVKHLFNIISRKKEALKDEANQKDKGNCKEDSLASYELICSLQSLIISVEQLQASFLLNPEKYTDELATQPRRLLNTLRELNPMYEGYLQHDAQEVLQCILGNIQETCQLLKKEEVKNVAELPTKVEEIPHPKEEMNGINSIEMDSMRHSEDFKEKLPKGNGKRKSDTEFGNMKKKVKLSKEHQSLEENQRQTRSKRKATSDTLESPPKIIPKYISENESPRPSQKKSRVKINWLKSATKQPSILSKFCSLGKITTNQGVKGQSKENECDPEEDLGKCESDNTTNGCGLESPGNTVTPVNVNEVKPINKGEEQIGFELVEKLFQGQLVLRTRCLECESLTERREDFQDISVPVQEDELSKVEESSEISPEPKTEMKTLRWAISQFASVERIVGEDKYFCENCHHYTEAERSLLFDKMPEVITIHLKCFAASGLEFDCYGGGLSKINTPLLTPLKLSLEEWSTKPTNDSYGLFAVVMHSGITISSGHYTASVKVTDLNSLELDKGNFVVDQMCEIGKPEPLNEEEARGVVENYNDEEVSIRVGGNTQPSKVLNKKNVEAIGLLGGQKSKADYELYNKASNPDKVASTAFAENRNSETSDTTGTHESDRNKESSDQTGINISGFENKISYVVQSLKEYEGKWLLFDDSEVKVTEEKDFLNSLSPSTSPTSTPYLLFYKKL
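High-throughput fluorogenic screen: 1nM USP1/UAF1 complex, Ub-Rho substrate 150nM final, 50mM HEPES pH 7.8 with 0.5mM EDTA, 0.1 mg/ml BSA, 1mM TCEP and 0.01% Tween-20.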
ATXN viability = Viability Counterscreen for Primary qHTS for Inhibitors of ATXN expression. AID 651635, 2014. S2 cells (HEK-293 line with an ATXN2-luciferase reporter) viability, CellTiter-Fluor protease fluorescence, 24 h. Potency, µM (series often up to 56.7 µM), hits mostly cytotoxic. 400,000 tested, 0.49% active; further: nearly all actives have a fitted effect of over 40% in size
IL-1B inflam inh = qHTS for Inhibitors of Inflammasome Signaling: IL-1-beta AlphaLISA Primary Screen; THP-1 LPS/ATP IL-1B secretion, AlphaLISA, 16 h; hits give low values; activity change, % at 57.5 µM; 360,000 tested, 4.7% active; in the data active means activity change below about -50%; inconclusive means mostly about -30% to -49%
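THP-1 cells pretreated 1 hr with compounds (up to 57.5 uM final), then stimulated with LPS (250 ng/mL final) plus ATP (1.25 mM final); secreted IL-1B measured by AlphaLISA after 16 hr, decreased signal indicating inhibition.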
A number is an active result; - = inactive; ? = inconclusive; . = no result given; ! = not confirmed by another sample; [ ] = remark or other dose. Unless noted, the call rests on the fitted dose curve; in most records, active means well fitted curve in the direction sought with a large enough effect; inconclusive means small, poorly fitted or top-dose-only effect, or another doubt; inactive means no such curve, though single readings can be large; an effect the other way counts as inactive or inconclusive.

SMILES	ATXN2 expr inh	USP2a inh	USP1-UAF1 inh	ATXN viability	IL-1B inflam inh
CN(CC1(C)CCCO1)S(=O)(=O)c1ccc(Cl)c(S(N)(=O)=O)c1 (stereo not given)	-	.	.	-	.
CC12CCC(C/C1=N\N=C1\NC(=O)/C(=C\c3cccc(Br)c3)S1)C2(C)C (stereo not given)	?	-	?	?	-68
N#CC1=C(N)N2C(=C(C#N)C1c1cccc(Br)c1)Nc1ccccc12 (stereo not given)	?	-	-	.	-118.6
COc1ccc(Cl)cc1NC(=O)CN(C)CC(=O)Nc1ccccc1-c1ccccc1	-	-	-	-	-
Fc1cccc(CNc2ncnc3ccc(-c4cccnc4)cc23)c1	.	-	.	.	.
CC(C)(C)C1CCc2c(sc3ncn(N)c(=N)c23)C1 (stereo not given)	.	-	-	-	-75.5
Cc1ccccc1-c1cc2nc(OCC3CCCO3)n(C)c(=O)c2s1 (stereo not given)	-	.	.	-	-
Cc1ccc(C(=O)c2c3ccc(C(F)(F)F)cc3[n+]([O-])n2CCCC(N)=O)cc1	-	-	-	-	-
CCOc1ccc(-n2nc(CO)c(C(=O)NCCCc3ccccc3)n2)cc1	.	.	-	.	.
COc1ccc(-c2ccc(-c3nc4ccc(C)cn4c3NC3CCCCC3)cc2OC)cc1	?	-	-	-	-55!
O=c1[nH]c(C2CCN(S(=O)(=O)c3ccc(C(F)(F)F)cc3)CC2)nc2c1nnn2Cc1cccc(F)c1	-	-	-	-	?
O=C(O)/C=C\C(=O)Nc1ccc(N2CCN(c3ccc(Cl)c(Cl)c3)CC2)cc1	-	-	-	-	-71
CCN(CC)c1ccc(CNc2nc3ccccc3n2CCN2CCOCC2)cc1	?	-	-	-	-76.4
Nn1c(Cc2cccc3ccccc23)nnc1SCc1ccc(Cl)c(Cl)c1	-	-	-	?	-72
Nc1c(C(=O)Nc2ccccc2)nnn1Cc1ccc(F)cc1Cl	.	.	-	.	.
O=C1C(=Cc2ccccn2)CCc2ccccc21	.	.	-	?	-108
O=C(Nc1ccc2nc(-c3ccc4nc[nH]c4c3)[nH]c2c1)c1cccs1	-	-	?	-	-
COc1ccc(NC(=S)/N=C(\N)Nc2nc(C)c3ccccc3n2)cc1	-	-	-	?	-
COC(=O)c1ccc(N2CCN(C(=O)c3ccccc3)CC2)c(NC(C)=O)c1	-	-	?	-	-107
CC(=O)Nc1ccc(NC(=O)C2(C)Cc3c(-c4ccc5c(c4)OCO5)ccnc3O2)cc1 (stereo not given)	-	.	.	?	-
O=Cc1ccc(OC(=O)Cc2ccc(F)cc2)cc1	.	-	.	.	.
C#CCOc1ccc(Cl)cc1/C=C1/C(=O)ON=C1C	-	-	-	-	-
CCOC(=O)C1(CCOc2ccccc2)CCN(Cc2ccc(C)o2)CC1	-	-	-	?	-
O=C(Nc1ccc(OC(F)F)cc1)Nc1cccc(C(F)(F)F)c1	?	-	-	?	-80
O=C(Nc1nc2ccc(F)cc2s1)C1CCN(S(=O)(=O)c2cc([N+](=O)[O-])ccc2Cl)CC1	?	-	-	-	-90.8
SMILES	ATXN2 expr inh	USP2a inh	USP1-UAF1 inh	ATXN viability	IL-1B inflam inh
Cc1nn2c(N3CCN(C)CC3)c3c(nc2c1-c1ccccc1)CCCC3	?	-	-	20µM	-
CC(=CC(=O)Nc1ccccc1C(=O)O)c1ccc2ccccc2c1	-	.	.	.	.
CCc1nc2ccc(C(=O)N(CC)CCN(C)C)cn2c1N(C)C(=O)c1cccc(OC)c1	-	.	.	-	-
CCN1CCCC1CNC(=O)c1cnn(-c2ncc3c(n2)-c2ccc(OC)cc2CC3)c1C1CC1 (stereo not given)	.	.	.	-	.
CCc1ccc(Nc2ncc3c(n2)CC(C)(C)CC3=O)cc1	-	-	?	-	-61
O=C(N/N=C/c1ccc(Cl)c([N+](=O)[O-])c1)C1CC1	-	-	-	-	-50
O=C(Nc1nnc([C@@H]2C[C@H](O)[C@@H](CO)O2)s1)c1c(F)cccc1F	-	.	.	-	-56
